Consider ten compounds from PubChem BioAssay (NCATS).

Experiment [1] in a line: Dual reporter qHTS for antagonist of Pregnane X Receptor (hPXR) against the NCATS DSHEA and TCM libraries: Fluorescence Readout (AID 1920061). Note: 0% is about no effect. As to conditions: PXR dual reporter cells, antagonist mode; series mostly up to 40 µM. In short, it runs like this:
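In antagonist mode, 2 uM rifampicin was added to hPXR-Luc HepG2 cells alongside test substances, incubated 24 h at 37 C; luminescence gave reporter activity, and CellTiter-Fluor fluorescence (405/540 nm) gave viability.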

The nature of experiment [2]: qHTS drug screen for cell cycle checkpoint inhibitors in PARPi-resistant BRCA-mutant ovarian cancer cell lines. (AID 1963452; calls by dose curve). As to conditions: PEO1/OlaR viability, CellTiter-Glo luminescence, 96 h, stronger effect = lower value. A digest of the protocol:
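PEO1, PEO4 and PEO1/OlaR ovarian cancer cells, 600 per well, exposed 96 h at 37C to a dilution series. Viability read by CellTiter-Glo luminescence, normalized to DMSO and empty wells; activity summarized as Z-AUC.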
(qHTS replaces the single test concentration by a dilution series.)

Experiment [3] can be described thus: qHTS profiling for inhibitors of Plasmodium falciparum proliferation (AID 504749).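 For activity, negative = inhibition: 0% = DMSO vehicle and full inhibition = artemisinin control.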 Note: nearly all actives have a fitted effect of over 60% in size. Note: potency is the fitted concentration of half-maximal effect. As to conditions: P. falciparum in erythrocytes, SYBR Green DNA, 72 h. A digest of the protocol: (§1)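 Readout was DNA-dye fluorescence from lysed cultures, ex 485/em 535 nm. Parasitized red cells had grown 72 h with compound; data scaled between 0.29 uM artemisinin and DMSO wells and corrected using vehicle-only plates.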

Another experiment relates to 3D7. The experiment is described as above. As to conditions: P. falciparum in erythrocytes, SYBR Green DNA, 72 h; series mostly up to 28.7 µM. A digest of the protocol:
as §1

The next experiment deals with 7G8. The experiment is described as above. As to conditions: P. falciparum in erythrocytes, SYBR Green DNA, 72 h; series mostly up to 28.7 µM. In short, it runs like this: as §1
Another experiment has as its system AA1029. The experiment is described as above. Particulars: P. falciparum in erythrocytes, SYBR Green DNA, 72 h; series mostly up to 28.7 µM. In short, it runs like this: as §1
A further experiment deals with AS120. The experiment is described as above. As to conditions: P. falciparum in erythrocytes, SYBR Green DNA, 72 h; series mostly up to 28.7 µM. In short, it runs like this:
as §1

The next experiment deals with ATS189. The experiment is described as above. Particulars: P. falciparum in erythrocytes, SYBR Green DNA, 72 h; series mostly up to 28.7 µM. A digest of the protocol: as §1
For a further experiment, the system named is ATS95. Described as above. Particulars: P. falciparum in erythrocytes, SYBR Green DNA, 72 h; series mostly up to 28.7 µM. In short, it runs like this: as §1
The next experiment deals with C2A. Described as above. Particulars: P. falciparum in erythrocytes, SYBR Green DNA, 72 h; series mostly up to 28.7 µM. In short, it runs like this:
as §1

The subject of another experiment is CP185. The description is as above. Particulars: P. falciparum in erythrocytes, SYBR Green DNA, 72 h; series mostly up to 28.7 µM. A digest of the protocol: as §1
The next experiment deals with CP191. Described as above. As to conditions: P. falciparum in erythrocytes, SYBR Green DNA, 72 h; series mostly up to 28.7 µM. A digest of the protocol:
as §1

In another experiment the test system is CP192. The experiment is described as above. Particulars: P. falciparum in erythrocytes, SYBR Green DNA, 72 h; series mostly up to 28.7 µM. In short, it runs like this: as §1
Another experiment has as its system CP194. The experiment is described as above. As to conditions: P. falciparum in erythrocytes, SYBR Green DNA, 72 h; series mostly up to 28.7 µM. In short, it runs like this:
as §1

The test system of a further experiment is CP201. The description is as above. Particulars: P. falciparum in erythrocytes, SYBR Green DNA, 72 h; series mostly up to 28.7 µM. A digest of the protocol:
as §1

A further experiment relates to CP203. The experiment is described as above. As to conditions: P. falciparum in erythrocytes, SYBR Green DNA, 72 h; series mostly up to 28.7 µM. In short, it runs like this:
as §1

For the next experiment, the system named is CP211. The experiment is described as above. Particulars: P. falciparum in erythrocytes, SYBR Green DNA, 72 h; series mostly up to 28.7 µM. In short, it runs like this:
as §1

A further experiment has as its system CP215. Described as above. Particulars: P. falciparum in erythrocytes, SYBR Green DNA, 72 h; series mostly up to 28.7 µM. In short, it runs like this: as §1
The next experiment deals with CP217. Described as above. As to conditions: P. falciparum in erythrocytes, SYBR Green DNA, 72 h; series mostly up to 28.7 µM. A digest of the protocol: as §1
For a further experiment, the system named is CP237. The experiment is described as above. As to conditions: P. falciparum in erythrocytes, SYBR Green DNA, 72 h; series mostly up to 28.7 µM. A digest of the protocol: as §1
[4] abbreviates: measured here: PEO1 parental Z-AUC.
Setting [5] is: at 28.7 µM (top of the series), parasite line A.
Setting [6] is: at 28.7 µM (top of the series), parasite line B.

Inconclusive results are not listed. Active and inactive are the calls of the source. Unless noted, calls come from the whole dose curve; as a rule, active = well fitted curve in the direction sought with a large enough effect; inconclusive = small, poorly fitted or top-dose-only effect, or another doubt; inactive = no such curve, though single readings can be large; an effect the other way counts as inactive or inconclusive.

`NC(N)=NCCC[C@H](N)C(=O)O`: the call in experiment [1] was inactive.
As to `Nc1ncnc2c1ncn2[C@@H]1O[C@H](CO)[C@@H](O)[C@H]1O`, the Z-AUC in experiment [2] is 0.682 (inactive); in [2] (setting [4]), 0.71; in experiment [2] (measured here: PEO4 Z-AUC) it was 1.16. Also, the activity, negative = inhibition in [3] (setting [5]) was 7.65% (inactive); in experiment [3] (setting [6]), 2.17% (inactive). Moreover, the Potency result in the experiment with 3D7, with 7G8, in the experiment on AA1029, in the experiment with AS120, with ATS189 and in the experiment with ATS95 was “inactive” in each case. For the same compound, the Potency entry in the experiment with C2A, with CP185, in the experiment on CP191, in the experiment with CP192, with CP194 and in the experiment with CP201 was “inactive” throughout. Also, the Potency result in the experiment with CP203, with CP211, with CP215, in the experiment on CP217 and in the experiment on CP237 was “inactive” each time.
As for `CC(O)COc1ccccc1` (configuration not stated), the activity, negative = inhibition in experiment [3] (setting [5]) is 5.76% (inactive); in [3] (setting [6]), 0.212% (inactive). Moreover, the Potency entry in the experiment with 3D7, with 7G8, in the experiment with AA1029, in the experiment with AS120, in the experiment on ATS189 and in the experiment on ATS95 was “inactive” in each case. The Potency result in the experiment with C2A, in the experiment with CP185, with CP191, with CP192, in the experiment on CP194 and in the experiment with CP201 was “inactive” throughout. In addition, the Potency result in the experiment on CP203, in the experiment on CP211, with CP215, in the experiment on CP217 and with CP237 was “inactive” each time.
For `CCCCN(CCCC)CCCOC(=O)c1ccc(N)cc1`, the activity, negative = inhibition in experiment [3] (at 12.8 µM (top of the series), parasite line A) was -10.5% (inactive); in experiment [3] (at 12.8 µM (top of the series), parasite line B), 3.88% (inactive). Moreover, the Potency result in the experiment with 3D7, in the experiment with 7G8, with AA1029, in the experiment with AS120, with ATS189 and with ATS95 was “inactive” in each case. Further, the Potency entry in the experiment on C2A, in the experiment on CP185, with CP191, in the experiment on CP192, in the experiment with CP194 and in the experiment on CP201 was “inactive” each time. Moreover, the Potency entry with CP203, with CP211, in the experiment on CP215, in the experiment with CP217 and with CP237 was “inactive” each time.
For `CC[C@H]1CN2CCc3cc(OC)c(OC)cc3[C@@H]2C[C@@H]1C[C@H]1NCCc2cc(OC)c(OC)cc21`, the Z-AUC was -0.485 (inactive) in experiment [2], -0.835 in experiment [2] (setting [4]) and -0.876 in [2] (measured here: PEO4 Z-AUC).
Turning to `NC(=O)c1ncn([C@@H]2O[C@H](CO)[C@@H](O)[C@H]2O)c1N`, the Z-AUC in experiment [2] was -0.269 (inactive); in [2] (setting [4]), -0.745; in [2] (measured here: PEO4 Z-AUC), -0.555.
Regarding `OC[C@H]1O[C@@H](O[C@@H]2[C@@H](CO)O[C@](O)(CO)[C@H]2O)[C@H](O)[C@@H](O)[C@H]1O`, the Z-AUC is -0.433 (inactive) in experiment [2], -0.31 in experiment [2] (setting [4]) and -0.255 in experiment [2] (measured here: PEO4 Z-AUC).
In the case of `COc1ccc2[nH]c(S(=O)Cc3ncc(C)c(OC)c3C)nc2n1` (configuration not stated), the values for the Z-AUC in [2], in experiment [2] (setting [4]) and in experiment [2] (measured here: PEO4 Z-AUC) were -1.06 (inactive), -0.26 and 0.544, respectively. The Potency in [3] (parasite line B) was 10 µM (active); in the experiment on 3D7, 10 µM (active); in the experiment with 7G8, 11.2 µM (active); in the experiment on AS120, 8.91 µM (active). Further, the Potency result with CP192, in the experiment with CP194, in the experiment on CP201, in the experiment with CP203, in the experiment on CP211 and with CP215 was “inactive” each time.
As for `Cc1c(O)cccc1C(=O)N[C@@H](CSc1ccccc1)[C@H](O)CN1C[C@H]2CCCC[C@H]2C[C@H]1C(=O)NC(C)(C)C`, the figures for the Z-AUC in [2], in experiment [2] (setting [4]) and in experiment [2] (measured here: PEO4 Z-AUC) were -0.819 (inactive), -0.979 and -1.07, respectively. In addition, the Potency was 7.94 µM (active) in experiment [3] (parasite line B), 12.6 µM (active) in the experiment on 3D7 and 10 µM (active) in the experiment on AS120. The Potency entry in the experiment on C2A, in the experiment on CP185, with CP192 and with CP211 was “inactive” in each case.
Consider `O=C(CCCN1CCN(c2ccccn2)CC1)c1ccc(F)cc1`, for which the activity, negative = inhibition in [3] (setting [5]) was -3.57% (inactive); in experiment [3] (setting [6]), 15.4% (inactive). The Potency result with 3D7, in the experiment with 7G8, with AA1029, in the experiment on AS120, in the experiment on ATS189 and in the experiment with ATS95 was “inactive” each time. For the same compound, the Potency result with C2A, in the experiment on CP185, in the experiment on CP191, in the experiment on CP192, with CP194 and in the experiment with CP201 was “inactive” in each case. Besides, the Potency result with CP203, in the experiment on CP211, in the experiment with CP215, in the experiment with CP217 and in the experiment with CP237 was “inactive” in each case.
